# EBNA-1 inh – EBNA-1 DNA-binding inhibitors, primary screen, biochemical, fluorescence polarization | inhibition, % at 14.8 µM | 0.34% of 300,000 active | AID 1950, 2009; in the data active means inhibition above about 28%
# aDG glyco act – activators of alpha-DG glycosylation, primary screen, uHTS, Pro5-aDG cells, AlphaScreen | AID 624168, 2012 | activation, % at 10 µM | 0.22% of 360,000 active | alpha-DG glycosylation AlphaScreen (IIH6); 0% Pro5, 100% B10-LARGE cell signal;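 active means activation of at least 8% versus controls, or a plate z-score of at least 8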;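 further: Pro5 are CHO cells carrying HIG-tagged alpha-DG that lacks glycosylation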
# p47phox inh – p47phox/p22phox peptide binding inhibitors, primary screen, biochemical, uHTS, NADPH oxidase regulatory subunit. inhibition, % at 24.7 µM. AID 1274, 2008. Neutrophil cytosol factor 1 (Homo sapiens), P14598. fluorescence polarization, 2 h. 0.53% of 220,000 active;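 active means inhibition above about 30%, limit read from the data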;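 further: 0% = p47phox with labelled peptide and 100% = labelled peptide alone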
# Target sequence (P14598 whole entry, looked up): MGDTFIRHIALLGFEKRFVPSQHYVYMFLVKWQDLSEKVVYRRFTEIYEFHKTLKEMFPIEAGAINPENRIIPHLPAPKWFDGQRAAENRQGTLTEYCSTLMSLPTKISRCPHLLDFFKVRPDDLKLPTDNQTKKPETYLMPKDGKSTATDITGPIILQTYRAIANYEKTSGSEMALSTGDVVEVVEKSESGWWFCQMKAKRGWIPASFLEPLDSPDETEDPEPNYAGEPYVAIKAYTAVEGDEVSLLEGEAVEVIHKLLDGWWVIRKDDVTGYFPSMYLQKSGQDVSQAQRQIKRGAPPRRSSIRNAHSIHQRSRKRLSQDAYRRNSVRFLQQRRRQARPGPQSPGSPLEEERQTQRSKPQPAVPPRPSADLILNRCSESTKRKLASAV
# Rev-erbA mod – modulators of Rev-erb alpha DNA binding, primary screen, biochemical, FITC-DNA, fluorescence polarization, uHTS; Rev-erbα–FITC-DNA binding, 90 min; activity, % at 10 µM; Nuclear receptor subfamily 1 group D member 1 (Homo sapiens), P20393; 0.79% of 370,000 active;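 active means activity above about 14%, limit read from the data; passing the limit was not always enough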;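 further: 0% = DMSO wells with 35 nM protein and 100% = DMSO wells with 750 nM protein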
# ZTA counter – counter-screen for EBNA-1 inhibitors: inhibitors of Epstein-Barr virus ZTA; 0.15% of 320,000 active; ZTA-DNA binding, fluorescence polarization; AID 2234; P03206; inhibition, % at 11 µM; in the data active means inhibition above about 33%
# Target sequence (P03206 whole entry, looked up): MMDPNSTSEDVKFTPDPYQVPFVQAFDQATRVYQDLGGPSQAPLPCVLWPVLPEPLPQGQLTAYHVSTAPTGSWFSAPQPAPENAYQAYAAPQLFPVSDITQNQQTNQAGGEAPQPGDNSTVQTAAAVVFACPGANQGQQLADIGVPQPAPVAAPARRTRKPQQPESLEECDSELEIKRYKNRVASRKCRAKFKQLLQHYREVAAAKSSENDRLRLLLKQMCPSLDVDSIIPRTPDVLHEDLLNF
# PG9 Ab binder – binders of HIV-1 gp120 antibody PG9, primary screen, biochemical, TR-FRET; HIV-1 gp120 / PG9 antibody interaction; 0.43% of 360,000 active; AID 624416, 2012; TR-FRET gp120-PG9 antibody binding; inhibition, % at 6.7 µM; in the data active means inhibition above about 8.5%
# NR1D1 mod conf – modulators of Rev-erb alpha DNA binding, confirmation, biochemical, FITC-DNA, fluorescence polarization, single point. shares compounds with Rev-erbA mod. 90 min. activation, % at 25 µM. 61% of 3,000 active. AID 1259319, 2017;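 active means activation at or above a set limit, or at least 3 SD above the negative control mean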;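 further: 0% = 35 nM protein with DMSO and 100% = 750 nM protein high control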
# RORg counter – modulation of RORgamma DNA binding, dose response, counter-screen for Rev-erb alpha modulator project, biochemical, fluorescence polarization, FITC-DNA. shares compounds with Rev-erbA mod. purified RORgamma protein-FITC-DNA binding. 8% of 910 active. IC50, µM;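 active means Compounds whose fitted half-maximal concentration for disrupting protein-DNA binding is below 10 micromolar; the record names Rev-erb in its text, so the target is in doubt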
# Numbers without * were called inactive; i = inactive; . = not tested or not shown. A selection: hits, their analogues and other compounds. The true share with any hit is near 1.9%.
SMILES,EBNA-1 inh,aDG glyco act,p47phox inh,Rev-erbA mod,ZTA counter,PG9 Ab binder,NR1D1 mod conf,others
Cc1nc(C)c(-c2ccc(SCC(=O)Nc3cccc(Cl)c3C)nn2)s1,0.0,0.2,.,16.5*,2.3,-1.9,-3.8,
CN(CC(=O)Nc1ccc(Cl)cc1)S(=O)(=O)c1ccc2c(c1)n(C)c(=O)c(=O)n2C,-10.5,-0.1,.,63.4*,-24.4,0.0,42.5*,RORg counter=>40
Fc1ccc(-c2nc3ccc(Br)cn3c2Cc2ccccc2)cc1,.,-0.2,.,19.7*,.,3.1,12.8*,
Cc1cccc(CNC(=S)OC2CCC23CCC(c2ccccc2)CC3)c1 (stereo not given),.,.,.,0.7,.,.,.,
CCOC(=O)c1ccc(NC(=O)CSc2nnc(NC(=O)c3ccc(S(=O)(=O)N4CCOCC4)cc3)s2)cc1,-3.7,0.0,9.7,-4.3,6.5,0.9,.,
C=C[C@@]1(C)CC(=O)[C@@]2(O)[C@](C)(O1)[C@@H](OC(C)=O)[C@@H](O)C1C(C)(C)CC[C@H](O)[C@@]12C (stereo not given in full),.,.,.,-8.6,.,.,.,
CCN(CC)c1ccc(/C=C2/C(=O)ON=C2C)cc1,4.5,0.0,-209.4,-2.4,15.1,-11.3,.,
CCCc1cc(=O)oc2cc(C)cc(OC(C)C(=O)NCc3ccncc3)c12 (stereo not given),-1.8,-0.5,.,23.4*,-11.9,-1.7,21.2*,
CCn1ccnc1[C@@H]1C[C@H]2CN(Cc3ccccc3OC)C(=O)[C@]23CCCN13,-6.7,0.8,6.9,24.5*,4.6,0.5,1.2,
O=C(CSc1ncnc2c1oc1ccccc12)Nc1nccs1,-1.3,0.0,-4.4,31.6*,-4.9,-4.2,25.1*,
Cc1ccc(N(Cc2cc3cc(C)ccc3[nH]c2=O)C(=O)c2cccs2)cc1,3.1,0.2,-2.1,47.9*,11.6,0.7,79.4*,RORg counter=>40
CCC(C)OC(=O)c1cc(C)nc2c(Br)cc(Br)cc12 (stereo not given),-9.6,0.1,-12.4,46.1*,-8.3,3.8,45.9*,RORg counter=>40
CCn1nc(NC(=O)CC(C)C)c2cc3cccc(C)c3nc21,23.1,0.6,.,23.7*,12.3,0.6,-2.4,
CN(C)/C=N/c1c(C#N)cnn1-c1ccccc1,17.7,0.1,-9.2,-2.8,6.9,-0.4,.,
COc1cccc(N2CCN(CC(=O)NCc3ccc(Cl)cc3)CC2)c1,.,.,.,1.2,.,.,.,
COc1ccc(-c2nnc(-c3cc4ccccc4oc3=O)o2)cc1,1.2,-0.1,-5.9,24.4*,5.2,-0.1,24.0*,
COC(=O)Cn1nc(-c2ccccc2)c2cccc(C(F)(F)F)c21,.,.,.,-0.2,.,.,.,
CCCN1CCS(=O)(=O)N(Cc2cn(Cc3ccc(Cl)cc3)nn2)C(C(=O)OC)C1 (stereo not given),.,.,.,-1.6,.,.,.,
Fc1ccccc1Oc1nc(-c2ccncc2)nc2ccccc12,-5.8,0.1,-6.1,32.8*,14.5,0.1,15.0,
O=C(CCc1ccccc1)NC(=S)Nc1ccc2c(c1)C(=O)OC2,1.9,0.4,-24.6,30.7*,-10.6,8.2,30.1*,
COc1ccc(OC)c(-c2csc(NC(=O)c3ccc4c(c3)OCO4)n2)c1,-15.6,1.0,-41.7,48.8*,2.4,-1.9,50.6*,RORg counter=i
COc1ccc(/C=C/C(=O)Oc2ccc(/C=N\NC(=O)c3ccc(F)cc3)cc2)cc1,1.7,0.0,-56.3,-1.8,-4.9,0.3,.,
C=C(C)C1CC=C(C)/C(=N/NC(=O)c2cccc([N+](=O)[O-])c2)C1 (stereo not given),3.4,-0.1,4.0,-4.9,1.7,-0.8,.,
CC(=O)c1sc(NC(=O)COc2ccc(Cl)cc2C)nc1C,-0.9,0.1,-29.0,84.1*,-13.1,2.9,25.3*,
COc1cc(C(=O)NCc2cccnc2)ccc1OCC(=O)Nc1cccc(C(F)(F)F)c1,1.8,0.8,.,18.3*,-2.1,0.0,7.1,
SMILES,EBNA-1 inh,aDG glyco act,p47phox inh,Rev-erbA mod,ZTA counter,PG9 Ab binder,NR1D1 mod conf,others
COc1ccc(Oc2nnc(-c3ccc(C)cc3)c3ccccc23)cc1,-7.7,0.1,-1.2,26.8*,-6.3,1.6,14.6,
CCCOC(=O)CSc1nc(N)c(C#N)c(-c2ccco2)c1C#N,-6.3,0.1,-19.2,-1.7,7.4,-0.2,.,
Cc1ccc(C)c(NC(=S)N=Nc2c(O)n(C)c3ccc(S(=O)(=O)N4CCOCC4)cc23)c1,-2.9,1.3,-22.5,-5.1,-2.7,-3.0,.,
COc1ccc2cc(C(=O)NC3CCCCC3)c(=O)oc2c1,.,-0.1,-6.0,41.9*,.,-2.0,18.8*,
Cc1cc(C(=O)CSc2nc3ccccc3c(=O)n2C)c(C)n1Cc1ccc2c(c1)OCO2,9.6,5.1,-49.4,41.7*,14.5,2.2,5.9,
Cc1cc(C(=O)O)ccc1-n1c(C)cc(C=C2C(=O)c3ccccc3C2=O)c1C,-0.8,0.2,-17.9,-2.1,9.3,-0.6,.,
Cc1cc(C)c2c(=O)n(CC(=O)Nc3ccc(Cl)cc3)sc2n1,-3.4,0.0,23.9,2.6,-21.1,0.4,.,
COC(=O)[C@@]12CCCN1[C@H](c1ccc(-c3ccc(C(C)=O)cc3)c(OC)c1)[C@H]1C(=O)N(C)C(=O)[C@H]12,-4.6,-0.1,.,3.3,-18.6,1.9,.,
CCCC1CCC2(CC1)CCC2OC(=S)Nc1ccccc1Br (stereo not given),.,.,.,2.2,.,.,.,
COC(=O)[C@H]1C[C@]2(C(/C=C(\C)CCC=C(C)C)S(=O)(=O)c3ccccc3)c3ccccc3N[C@H]2N1 (stereo not given in full),.,.,.,-3.8,.,.,.,
O=C(CSc1nc2c(c(=O)[nH]1)CCCC2)N1CCOCC1,.,.,.,1.9,.,.,.,
COC(=O)[C@]12C[C@H](CC(=O)NCc3cccs3)C(=O)N(Cc3ccco3)C1=C[C@H](C(C)(C)C)O[C@@H]2C,.,.,.,5.4,.,.,.,
COc1ccc(C(=O)Nc2ccc3[nH]c(-c4cccc(OC)c4)cc(=O)c3c2)cc1,14.2,0.8,-10.6,50.9*,12.2,-1.4,4.4,
CC(=O)Nc1cccc(-c2cn3ccccc3n2)c1,-4.1,-0.2,3.8,3.0,1.5,1.6,.,
Nn1c(SCC(=O)NC2CCCCC2)nnc1-c1cc(-c2ccc(Cl)cc2)n[nH]1,.,.,.,-4.7,.,.,.,
COC(=O)C[C@@H]1CC[C@H]2[C@H](COc3ccc(NC(=O)c4ccc(OC)cc4)cc3C(=O)N2C)O1,.,.,.,-0.2,.,.,.,
Nc1nnc(SCC(=O)c2cccc([N+](=O)[O-])c2)s1,-4.8,0.1,8.0,-4.1,-18.0,-0.1,.,
CCOc1ccccc1NC(=O)c1cnc2n(c1=O)CCS2,-1.7,0.1,-13.7,45.9*,-42.3,0.2,37.9*,RORg counter=>40
O=C(CSc1ncnc2c1oc1ccccc12)Nc1ccc2c(c1)OCCO2,5.8,-0.1,23.7,676.1*,10.3,8.2,568.7*,RORg counter=i
c1cn(CCCNc2ncnc3nc[nH]c23)cn1,5.2,-0.2,-13.1,4.4,-0.3,1.0,.,
COc1ccc(-c2cc(C(=O)Nc3cccnc3Cl)no2)cc1OC,-12.8,0.0,.,38.8*,-16.0,-0.3,35.3*,RORg counter=>40

# Screening results from PubChem.
